PubChem BioAssay (NCATS)
Records with an inconclusive call do not appear. Calls of active or inactive are those of the source. Unless noted, calls follow the shape of the dose curve; as a rule, active = well fitted curve in the direction sought with a large enough effect; inconclusive = small, poorly fitted or top-dose-only effect, or another doubt; inactive = no such curve, though single readings can be large; an effect the other way counts as inactive or inconclusive.

Columns and labels:
[1] = AP1 Signaling Pathway (AID 357; active = well fitted curve in either direction with a large enough effect, not every such curve was filed as active;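 also: ME-180 reporter cells stimulated with EGF at its EC50 level; % is scaled to controls: 0 for no effect and ±100 for the full control effect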)
How it was run: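 Beta-lactamase reporter under AP-1 response element, ME-180 background. Stimulus: EC50 EGF. Compound exposure 5 h, 37 °C. Detection: CCF4, 2.5 h RT, 460/530 nm. Values: AC50 from titration.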

[2] = target: Cytochrome P450 1A2 (Homo sapiens) (UniProt P05177); assay: p450-cyp1a2 (AID 410; calls by dose curve; also: potency is read from the fitted curve at half-maximal effect;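 as to activity change, negative = inhibition: -100% = full effect of reference inhibitor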)
How it was run: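 Human CYP1A2 (20nM) demethylated Luciferin-ME at its Km (100uM) in 100mM KPO4. After 10 min compound preincubation, NADPH regeneration ran the reaction 60 min at room temperature. Luciferin was read by luminescence, normalized to 57 uM furafylline.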

[3] = NFAT Signaling Pathway (AID 444; active = well fitted curve in either direction with a large enough effect, not every such curve was filed as active;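 also: carbachol stimulus at about its EC50 of 1 µM final; % is scaled to controls: 0 for no effect and ±100 for the full control effect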); details: Jurkat NFAT-bla M1, carbachol, beta-lactamase ratio, 5 h; at 17.2 µM (top of the series) unless noted
How it was run: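 Jurkat cells with NFAT-driven β-lactamase reporter and co-expressed M1 receptor, stimulated with carbachol (final 1 uM, ~EC50), compound titration, 5 h at 37 °C. CCF4 loaded 1 h at RT; 460/530 nm ratio gave %activity and AC50.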

[4] = Stat Signaling Pathway (AID 446; active = well fitted curve in either direction with a large enough effect, not every such curve was filed as active;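 also: ME-180 cervical cancer cells given 40 pM IL-6 alongside compound; SIE-controlled beta-lactamase reporter measured as 460/530 nm FRET emission ratio; % is scaled to controls: 0 for no effect and ±100 for the full control effect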)
How it was run: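 ME-180 cells carrying a SIE-driven beta-lactamase reporter are stimulated with 40 pM IL-6 for 5 h at 37C in the presence of compound. The 460/530 nm FRET substrate ratio is read after 2.5 h at RT. Data are normalised to 300 pM IL-6 and to 125 nM JAK inhibitor controls.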

[5] = target: Glucocorticoid receptor (Homo sapiens) (UniProt P04150); assay: GR-GFP Redistribution (AID 450;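 active = compounds whose dose series gives a full or clear partial fitted curve of increased nuclear translocation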; also: potency is read from the fitted curve at half-maximal effect); details: U2OS GR-GFP nuclear translocation, laser cytometry, 2 h
[6] = target: Glucocorticoid receptor (Homo sapiens) (UniProt P04150); assay: GR-EFC Redistribution (AID 451; calls by dose curve; also: potency is read from the fitted curve at half-maximal effect); details: CHO-K1 GR-EFC translocation, beta-gal luminescence, 2 h
How it was run: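 CHO-K1 cells expressing nuclear EA and GR-ED fragments of b-gal; compounds titrated up to 46 uM final, 2 h at 37 C. GR nuclear translocation read as complemented b-gal luminescence after 1 h RT detection.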

[7] = target: Mitogen-activated protein kinase 10 (Mus musculus) (UniProt Q61831); assay: JNK3 AlphaScreen Assay (AID 530; active = well fitted curve in either direction with a large enough effect, not every such curve was filed as active;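 also: kinase came from lysate of stimulated human HepG2 cells; signal reports phosphorylation of biotinylated GST-cJun 1-79 at Ser73 with 10 µM ATP; % is scaled to controls: 0 for no effect and ±100 for the full control effect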)
How it was run: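 qHTS format: compounds tested as titrations against IL-1beta/TNF-alpha-activated HepG2 lysate JNK3 with biotin-GST-cJun substrate and 10 uM ATP at room temperature. Loss of anti-phospho-cJun AlphaScreen signal indicates inhibition.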

[8] = target: 3',5'-cyclic-AMP phosphodiesterase 4B (Homo sapiens) (UniProt Q07343); assay: qHTS Assay for Inhibitors of PDE-IV (AID 607; active = well fitted activation curve with a large enough effect in the main read-out, with a control signal flat, not every such curve was filed as active; also: % of control where 0% means no effect)
How it was run: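 HEK293 ACTOne cells with CNG channel (1000/well), endogenous PDE4; membrane potential dye, compounds up to 22.9 uM final. Fluorescence Ex 535/Em 590; RO 20-1724 (100 uM final) as reference.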

[9] = qHTS Assay for Lipid Storage Modulators (AID 1519; calls by dose curve); details: Drosophila S3 cells, BODIPY lipid droplet/cell ratio, laser cytometry, cells loaded with oleic acid; for activity change, negative = inhibition: at 25.7 µM (top of the series)
How it was run: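 Cells seeded at 5,000 per well were treated with compounds over a concentration series and loaded with oleic acid (400 uM, as added). Lipid droplet fluorescence (488 nm excitation, 500-530 nm channel) was read by laser-scanning cytometry and normalized to 20 uM Triacsin C.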

[10] = target: ATP-dependent 6-phosphofructokinase (Trypanosoma brucei brucei) (UniProt O15648); assay: qHTS Assay to Find Inhibitors of T. brucei phosphofructokinase: hit validation (AID 492961); also: % is scaled to controls: 0 for no effect and ±100 for the full control effect
How it was run: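 Luminescence from ADP-Glo reports ADP generated as T. brucei PFK (1.25 nM) phosphorylates 0.5 mM fructose-6-phosphate using 0.1 mM ATP. Reactions ran 45 min at room temperature, pH 8.0.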

[11] = target: Luciferin 4-monooxygenase (Photinus pyralis) (UniProt P08659); assay: Biochemical firefly luciferase enzyme assay for NPC (AID 624030);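 also: purified P. pyralis luciferase at 10 nM with luciferin and ATP substrate; 0% = DMSO and -100% = full luciferase inhibition by PTC124 control; nearly all actives have a fitted effect of over 70% in size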
How it was run: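 Purified P. pyralis luciferase at 10 nM in 50 mM Tris Acetate (final), luminescence read within 5 minutes of enzyme addition to compounds. Activity normalised to PTC124 versus DMSO; concentration-response curves classed by r2, magnitude and activity.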

[12] = S16 Schwann cell viability assay (CellTiter-Glo assay) (AID 624031);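 also: cellular ATP luminescence as a viability measure; plate controls were DMSO-treated cells for no effect and cell-free wells for full effect; nearly all actives have a fitted effect of over 70% in size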
How it was run: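 Luminescent ATP read-out (CellTiter-Glo) after 24 h compound exposure of native S16 rat Schwann cells at 37 °C. Signals were normalized between cell-free wells and DMSO-treated cells, set as 0% activity.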

[13] = qHTS profiling for inhibitors of Plasmodium falciparum proliferation (AID 504749); also: nearly all actives have a fitted effect of over 60% in size; also: potency is read from the fitted curve at half-maximal effect;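 as to activity, negative = inhibition: 0% = DMSO vehicle and full inhibition = artemisinin control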; details: P. falciparum in erythrocytes, SYBR Green DNA, 72 h
How it was run: (§1)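 Readout was DNA-dye fluorescence from lysed cultures, ex 485/em 535 nm. Parasitized red cells had grown 72 h with compound; data scaled between 0.29 uM artemisinin and DMSO wells and corrected using vehicle-only plates.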

C2A = assay: as above; details: P. falciparum in erythrocytes, SYBR Green DNA, 72 h; series mostly up to 12.8 µM
How it was run: as §1

CP191 = assay: as above; details: P. falciparum in erythrocytes, SYBR Green DNA, 72 h; series mostly up to 12.8 µM
How it was run: as §1

CP250 = assay: as above; details: P. falciparum in erythrocytes, SYBR Green DNA, 72 h; series mostly up to 12.8 µM
How it was run: as §1

FAB9 = assay: as above; details: P. falciparum in erythrocytes, SYBR Green DNA, 72 h; series mostly up to 12.8 µM
How it was run: as §1

JCK = assay: as above; details: P. falciparum in erythrocytes, SYBR Green DNA, 72 h; series mostly up to 12.8 µM
How it was run: as §1

SC27B = assay: as above; details: P. falciparum in erythrocytes, SYBR Green DNA, 72 h; series mostly up to 12.8 µM
How it was run: as §1

[14] = target: Ubiquitin carboxyl-terminal hydrolase 1 (Homo sapiens) (UniProt O94782); assay: Inhibitors of USP1/UAF1: Pilot qHTS (AID 504865);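 also: rhodamine fluorescence freed from ubiquitin-rhodamine substrate followed over time; top concentration of the series differs between compounds; % is scaled to controls: 0 for no effect and ±100 for the full control effect; nearly all actives have a fitted effect of over 35% in size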
How it was run: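 In 50mM HEPES pH 7.8 containing 0.5mM EDTA, 1mM TCEP, 0.1 mg/ml BSA and 0.01% Tween-20, 1nM USP1/UAF1 is exposed to compound for 15 min, then Ub-Rho (150nM final) is added and fluorescence is read over time.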

[15] = measured here: cell count channel max response
[16] = measured here: lipid channel max response
[17] = at 12.8 µM (top of the series), parasite line B

Sequence of Luciferin 4-monooxygenase (Photinus pyralis) (P08659 whole entry, looked up): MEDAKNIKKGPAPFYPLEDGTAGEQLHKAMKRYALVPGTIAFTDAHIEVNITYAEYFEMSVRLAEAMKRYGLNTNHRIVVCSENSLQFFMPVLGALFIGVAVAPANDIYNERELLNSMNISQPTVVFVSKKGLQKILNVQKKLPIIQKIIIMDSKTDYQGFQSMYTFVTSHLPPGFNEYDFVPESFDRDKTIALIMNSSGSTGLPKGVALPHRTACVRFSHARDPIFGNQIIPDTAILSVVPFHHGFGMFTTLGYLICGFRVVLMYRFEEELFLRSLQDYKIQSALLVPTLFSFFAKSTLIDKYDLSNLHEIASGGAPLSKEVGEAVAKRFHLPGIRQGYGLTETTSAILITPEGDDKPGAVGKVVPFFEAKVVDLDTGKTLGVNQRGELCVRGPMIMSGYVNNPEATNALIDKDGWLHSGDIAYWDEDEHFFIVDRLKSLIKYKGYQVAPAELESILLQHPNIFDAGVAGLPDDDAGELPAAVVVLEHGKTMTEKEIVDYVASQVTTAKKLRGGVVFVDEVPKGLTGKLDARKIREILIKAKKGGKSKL
Sequence of Cytochrome P450 1A2 (Homo sapiens) (P05177 whole entry, looked up): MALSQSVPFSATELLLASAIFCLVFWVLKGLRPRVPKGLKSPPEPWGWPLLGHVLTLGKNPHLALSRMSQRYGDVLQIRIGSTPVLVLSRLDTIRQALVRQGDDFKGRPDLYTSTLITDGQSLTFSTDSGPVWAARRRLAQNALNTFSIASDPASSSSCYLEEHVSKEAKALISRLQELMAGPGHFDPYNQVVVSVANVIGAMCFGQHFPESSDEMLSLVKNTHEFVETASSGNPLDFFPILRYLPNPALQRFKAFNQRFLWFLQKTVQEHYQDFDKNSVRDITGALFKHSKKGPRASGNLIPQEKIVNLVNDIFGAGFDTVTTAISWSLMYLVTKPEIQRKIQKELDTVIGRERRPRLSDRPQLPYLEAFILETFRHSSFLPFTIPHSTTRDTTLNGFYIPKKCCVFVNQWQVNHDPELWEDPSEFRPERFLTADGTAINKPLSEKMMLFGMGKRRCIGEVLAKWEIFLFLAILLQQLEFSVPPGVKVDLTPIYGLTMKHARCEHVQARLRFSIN
Sequence of Glucocorticoid receptor (Homo sapiens) (P04150 whole entry, looked up, the tested form may be a part): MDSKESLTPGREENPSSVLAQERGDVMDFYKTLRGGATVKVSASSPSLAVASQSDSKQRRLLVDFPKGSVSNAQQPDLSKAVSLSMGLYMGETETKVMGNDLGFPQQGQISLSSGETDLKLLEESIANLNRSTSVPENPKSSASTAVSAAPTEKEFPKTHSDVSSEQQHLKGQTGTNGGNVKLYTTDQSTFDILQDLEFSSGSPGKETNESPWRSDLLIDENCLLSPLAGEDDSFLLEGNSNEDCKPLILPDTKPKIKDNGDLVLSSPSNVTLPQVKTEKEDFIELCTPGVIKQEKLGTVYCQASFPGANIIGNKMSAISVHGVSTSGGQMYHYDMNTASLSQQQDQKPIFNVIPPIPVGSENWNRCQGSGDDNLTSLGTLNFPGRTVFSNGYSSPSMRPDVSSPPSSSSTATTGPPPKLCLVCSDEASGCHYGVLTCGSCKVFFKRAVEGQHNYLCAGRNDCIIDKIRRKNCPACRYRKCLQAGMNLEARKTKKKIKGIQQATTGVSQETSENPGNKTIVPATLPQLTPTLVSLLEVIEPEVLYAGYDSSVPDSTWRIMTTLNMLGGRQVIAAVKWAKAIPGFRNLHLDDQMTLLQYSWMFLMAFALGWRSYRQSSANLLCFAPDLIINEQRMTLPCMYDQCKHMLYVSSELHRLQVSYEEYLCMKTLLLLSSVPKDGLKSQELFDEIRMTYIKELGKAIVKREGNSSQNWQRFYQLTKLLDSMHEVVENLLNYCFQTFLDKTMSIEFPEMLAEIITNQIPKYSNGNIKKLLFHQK
Sequence of ATP-dependent 6-phosphofructokinase (Trypanosoma brucei brucei) (O15648 whole entry, looked up): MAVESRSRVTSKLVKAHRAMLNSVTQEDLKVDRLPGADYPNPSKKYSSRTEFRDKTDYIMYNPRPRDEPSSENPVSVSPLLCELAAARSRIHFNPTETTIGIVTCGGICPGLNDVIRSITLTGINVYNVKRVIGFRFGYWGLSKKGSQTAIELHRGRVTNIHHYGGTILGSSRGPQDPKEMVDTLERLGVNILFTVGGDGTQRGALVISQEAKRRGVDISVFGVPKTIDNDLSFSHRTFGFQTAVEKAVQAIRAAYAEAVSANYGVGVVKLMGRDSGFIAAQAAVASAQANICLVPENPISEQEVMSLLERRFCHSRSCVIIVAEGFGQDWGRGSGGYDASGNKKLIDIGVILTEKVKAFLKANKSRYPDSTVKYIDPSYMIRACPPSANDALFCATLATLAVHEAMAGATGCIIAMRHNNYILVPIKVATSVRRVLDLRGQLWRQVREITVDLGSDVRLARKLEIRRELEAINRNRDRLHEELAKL
Sequence of Ubiquitin carboxyl-terminal hydrolase 1 (Homo sapiens) (O94782 whole entry, looked up): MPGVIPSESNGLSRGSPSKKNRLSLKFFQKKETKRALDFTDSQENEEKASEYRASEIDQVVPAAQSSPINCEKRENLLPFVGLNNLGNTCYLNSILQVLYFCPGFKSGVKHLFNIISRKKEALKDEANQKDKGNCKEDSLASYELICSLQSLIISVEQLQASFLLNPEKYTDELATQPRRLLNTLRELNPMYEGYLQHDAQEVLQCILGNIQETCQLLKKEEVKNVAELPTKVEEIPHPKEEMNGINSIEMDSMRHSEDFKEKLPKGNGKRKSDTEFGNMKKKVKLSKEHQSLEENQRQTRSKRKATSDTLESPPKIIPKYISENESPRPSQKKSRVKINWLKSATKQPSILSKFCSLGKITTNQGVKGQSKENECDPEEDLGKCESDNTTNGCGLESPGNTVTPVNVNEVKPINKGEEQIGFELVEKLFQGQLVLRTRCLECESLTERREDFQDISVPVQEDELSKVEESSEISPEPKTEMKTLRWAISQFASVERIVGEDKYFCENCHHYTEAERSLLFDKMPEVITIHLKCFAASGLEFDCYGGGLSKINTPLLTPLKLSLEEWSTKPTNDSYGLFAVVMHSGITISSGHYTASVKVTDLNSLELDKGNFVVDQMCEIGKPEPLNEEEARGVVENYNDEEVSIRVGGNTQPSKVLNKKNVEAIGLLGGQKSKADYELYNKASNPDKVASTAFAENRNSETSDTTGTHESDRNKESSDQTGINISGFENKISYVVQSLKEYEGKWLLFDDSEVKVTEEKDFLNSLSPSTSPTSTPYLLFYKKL
Sequence of 3',5'-cyclic-AMP phosphodiesterase 4B (Homo sapiens) (Q07343 whole entry, looked up): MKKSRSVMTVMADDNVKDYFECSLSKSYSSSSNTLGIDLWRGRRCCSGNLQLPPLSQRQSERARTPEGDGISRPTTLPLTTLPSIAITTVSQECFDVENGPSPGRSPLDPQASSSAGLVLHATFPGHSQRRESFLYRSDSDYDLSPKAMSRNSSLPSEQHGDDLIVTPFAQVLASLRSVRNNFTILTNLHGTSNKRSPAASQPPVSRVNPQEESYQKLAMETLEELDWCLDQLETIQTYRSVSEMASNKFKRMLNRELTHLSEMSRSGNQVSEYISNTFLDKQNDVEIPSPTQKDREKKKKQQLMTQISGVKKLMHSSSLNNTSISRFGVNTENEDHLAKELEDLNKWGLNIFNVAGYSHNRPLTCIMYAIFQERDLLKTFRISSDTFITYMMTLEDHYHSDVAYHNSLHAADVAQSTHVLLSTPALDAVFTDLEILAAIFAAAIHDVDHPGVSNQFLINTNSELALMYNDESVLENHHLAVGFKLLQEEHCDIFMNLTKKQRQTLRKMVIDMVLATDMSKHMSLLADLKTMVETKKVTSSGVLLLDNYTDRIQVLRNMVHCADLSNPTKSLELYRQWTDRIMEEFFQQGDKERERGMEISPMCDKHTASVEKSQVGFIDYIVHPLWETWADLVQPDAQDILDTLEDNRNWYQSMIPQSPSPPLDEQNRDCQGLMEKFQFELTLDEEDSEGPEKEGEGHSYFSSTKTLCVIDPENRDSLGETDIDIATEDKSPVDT

C[C@@]12CC[C@H]3[C@@H](CCC4=CC(=O)CC[C@]43C)[C@H]1CC[C@H]2C(=O)CO
inactive: outcome [1] | Potency [2] | activity change, negative = inhibition [3] -6.24% | outcome [4] | Potency [6] > 20.6 µM | Potency [7] | outcome [8] | activity change, negative = inhibition [9] -5.79% | outcome [10] | Potency [11] | outcome [12] | activity, negative = inhibition [13, 17] 3.27% | Potency (C2A) | Potency (CP191) | Potency (CP250) | Potency (FAB9) | Potency (JCK) | Potency (SC27B)
-9.53%: max response [9, 16]
active: Potency [5] 0.0622 µM | Potency ([13]; parasite line A) 4.47 µM
-3.01%: max response [9, 15]

C=CCOc1ccccc1OC[C@H](O)CNC(C)C
-9.74%: max response [9, 16]
inactive: outcome [1] | activity change, negative = inhibition [3] -9.75% | outcome [4] | Potency [5] > 20.6 µM | Potency [6] > 20.6 µM | Potency [7] | outcome [8] | activity change, negative = inhibition [9] 2.07% | outcome [10] | Potency [14] | Potency [11] | outcome [12] | activity, negative = inhibition ([13]; at 12.8 µM (top of the series), parasite line A) -6.89% | activity, negative = inhibition [13, 17] -26.4% | Potency (C2A) | Potency (CP191) | Potency (CP250) | Potency (FAB9) | Potency (JCK) | Potency (SC27B)
active: Potency [2] 5.01 µM
-12.4%: max response [9, 15]

CC[N+](CC)(CC)CC[C@](O)(c1ccccc1)C1CCCCC1
-19.8%: max response [9, 16]
active: activity change, negative = inhibition [3] -68.8%
-17.2%: max response [9, 15]
inactive: outcome [1] | Potency [2] | outcome [4] | Potency [5] > 20.6 µM | Potency [6] > 20.6 µM | Potency [7] | outcome [8] | activity change, negative = inhibition [9] -1.33% | outcome [10] | Potency [14] | Potency [11] | outcome [12] | activity, negative = inhibition [13, 17] -24.4% | Potency (C2A) | Potency (CP191) | Potency (CP250) | Potency (JCK) | Potency (SC27B)

CN1C(=O)C[C@H](c2ccccc2)C1=O
-28%: max response [9, 15]
inactive: outcome [1] | Potency [2] | activity change, negative = inhibition [3] 35.9% | outcome [4] | Potency [5] > 20.6 µM | Potency [6] > 20.6 µM | Potency [7] | outcome [8] | activity change, negative = inhibition [9] 0.325% | outcome [10] | Potency [14] | Potency [11] | activity, negative = inhibition ([13]; at 28.7 µM (top of the series), parasite line B) -2.97% | Potency (C2A) | Potency (CP191) | Potency (CP250) | Potency (FAB9) | Potency (JCK) | Potency (SC27B)
-25.7%: max response [9, 16]
